Screening data deposited in PubChem BioAssay by National Center for Advancing Translational Sciences (NCATS).
HCMV inh: blocks human cytomegalovirus replication; HFF cells, HCMV-luciferase reporter, 72 h; stronger effect = lower value; activity change, negative = inhibition, % at 57.5 µM; hit rate 4.5% among 410,000; AID 1259415; in the data active = activity change below about -60%; inconclusive = no clear call, values can overlap the other calls; inactive = above about -39%; note: % is set by controls: 0 for no effect and ±100 for the full control effect
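Human foreskin fibroblasts infected with luciferase-reporter HCMV at MOI 1 PFU/cell, compounds at two doses. Luciferase measured 72 h post infection; normalized to buffer-only basal and Salinomycin (10uM) controls.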
Pf growth 48h: P. falciparum growth inhibition at 48 hours (one generation); P. falciparum luciferase growth in erythrocytes, 48 h; Potency, µM (titrated, usually from 28.7 µM), without a hit: at the top dose activity change, negative = inhibition, usual class: inhibitors; hit rate 5.9% among 310,000; AID 504832; note: potency is the fitted concentration of half-maximal effect; % is set by controls: 0 for no effect and ±100 for the full control effect
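Compounds are pin-transferred into medium, infected erythrocytes (2% hematocrit, 0.1% parasitemia final) are added, and plates sit one parasite generation at 37 C in 5% CO2. Detection reagent is then added and luminescence measured.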
HCV inh: blocks hepatitis C virus; AID 651820; Huh7.5.1 HCVcc-Cre infection, luciferase reporter, 44 h; Potency, µM (top dose mostly 41.8 µM), for inactives: at the highest dose activity change, negative = inhibition, actives largely listed as inhibitors; hit rate 3.4% among 340,000; note: potency is the fitted concentration of half-maximal effect; % is set by controls: 0 for no effect and ±100 for the full control effect
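Reporter virus HCVcc-Cre (~0.5 moi) infects cells exposed to compound; seeding density 1,000 cells/well with 4 h settling beforehand. Luminescence, 15 sec read, taken 44 h post-infection following a 15 min RT substrate incubation.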
CHX counter: counter-screen for Shiga toxin inhibitors: cycloheximide protein synthesis inhibition; max response, %; hit rate 12% among 300,000; cell reporter, cycloheximide protein synthesis inhibition counterscreen; AID 2314; in the data active = max response mostly above about 13%, no sharp cut-off; inactive = mostly below about 14%; note: read at 38.3 µM for the half of the compounds with a filed dose; 0% is about no effect
Shiga toxin inh: Shiga toxin inhibition; AID 2315; inhibition, % at 38.7 µM; hit rate 9.2% among 290,000; Vero cells, Shiga toxin protein synthesis inhibition reporter; in the data active = inhibition mostly above about 28%, no sharp cut-off; inactive = mostly below about 43%; note: 0% is about no effect
Pf growth 96h: P. falciparum growth inhibition at 96 hour, primary screen for plastid delayed-death inhibitors; P. falciparum luciferase reporter growth, 96 h; Potency, µM (highest dose often 28.7 µM), for inactives: at the highest dose activity change, negative = inhibition, usual class: inhibitors; hit rate 6.9% among 320,000; note: potency is the fitted concentration of half-maximal effect; % is set by controls: 0 for no effect and ±100 for the full control effect
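Luminescence readout: decreased luciferase signal marks inhibited growth of reporter-expressing P. falciparum in infected red cells (2% hematocrit, 0.05% parasitemia final), exposed to compound two generations (96 h, 37 C, 5% CO2).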
Numbers without * were called inactive; i = inactive; ? = inconclusive; · = no result shown; [ ] = remark or other dose. A selection: hits, their analogues and other compounds. The true share with any hit is near 21%. Unless noted, calls come from the whole dose curve; as a rule, active = well fitted inhibition curve with a large enough effect; inconclusive = small, poorly fitted or top-dose-only effect, or another doubt; inactive = no such curve, though single readings can be large or run the other way.

SMILES | HCMV inh | Pf growth 48h | HCV inh | CHX counter | Shiga toxin inh | Pf growth 96h
CCCNC(=O)C1(C)CCCN(C(=O)c2cccc(OC(F)(F)F)c2)C1 (centres undefined) | 21 | · | · | · | · | ·
CCOC(=O)c1ccc(NC(=S)NCCc2ccccc2)cc1 | 14 | ? | -8% | 1 | -19 | 13µM*
CN(CCNC(=O)c1ccc(CS(=O)(=O)c2c(Cl)cccc2Cl)o1)CCc1ccccc1 | -28 | ? | 2% | 1 | -9 | 18%
COc1cc(-c2nn3c(Cc4ccccc4)nnc3s2)cc(OC)c1OC | 82 | 10µM* | ? | -1 | -6 | 43%
CCN(CC)c1ncnc2c1sc1nc(N3CCOCC3)c3c(c12)CCC3 | · | ? | · | -2 | -18 | ?
COc1ccc(C(=O)N(CCc2ccccc2)Cc2ccccc2)cc1S(=O)(=O)N1CCOCC1 | -11 | ? | -5% | · | · | 8.3µM*
COc1cccc(N2CCN(C3C4CC5CC(C4)CC3C5)CC2)c1 (centres undefined) | -13 | · | 14% | 22* | 52 | ·
O=C(CCCN1C(=O)C(c2ccccc2)Oc2cccnc21)Nc1cccc(F)c1 (centres undefined) | -37 | 10µM* | -29% | 17 | -1 | ?
COc1ccc([C@H]2CC(=O)C=C(c3ccc4c(c3)OCCO4)C2)cc1 | 53 | 41% | 3% | · | · | 37%
COc1ccc(-c2n[nH]c3c2cnc2cc(OC)c(OC)cc23)cc1 | -9 | · | · | · | · | ·
COc1ccc(/C=N\Nc2ccc([N+](=O)[O-])cc2)c(C(=O)O)c1OC | ? | 13% | 9% | -2 | -5 | ?
O=C(NCCc1ccccc1)C(=O)Nc1cccc(Br)c1 | 26 | · | · | · | · | ·
O=C(CCS(=O)(=O)c1cc(Br)cc2c1N(C(=O)C1CC1)CC2)N1CCN(c2cccc(Cl)c2)CC1 | 5 | · | · | · | · | ·
Nc1c(S(=O)(=O)c2cccs2)c2nc3ccccc3nc2n1CCc1ccccc1 | · | ? | · | 0 | 0 | 3.3µM*
Cc1nc(NC(=O)c2cc3c(s2)CCCCC3)sc1C(=O)N(C)C | 1 | 19% | 11µM* | 21* | 102* | ·
CC1(C)C(=O)Nc2ccccc2N1C(=O)COC(=O)c1ccc([N+](=O)[O-])o1 | -19 | · | -10% | · | · | ·
Nc1c(S(=O)(=O)c2cccs2)c2nc3ccccc3nc2n1Cc1ccc2c(c1)OCO2 | · | 15µM* | ? | -5 | -41 | ·
CCc1ccccc1NC(=O)CSc1nc2cc(C(=O)NCC3CCCO3)ccc2c(=O)n1CC1CCCO1 (centres undefined) | 9 | · | · | · | · | ·
CNC(=O)Cn1c(=O)c2cccn2c2ccc(F)cc21 | 64 | · | · | · | · | ·
CC1CCCCN1C(=O)c1ccc(OC2CCN(S(=O)(=O)N(C)C)CC2)cc1 (centres undefined) | -18 | -13% | ? | 26* | 26 | 17%
C#CCOCCOCCOCCNc1nc(N2CCN(C(=O)[C@H](CCCCN)n3cc(CN)nn3)CC2)nc(N2CCN(C(=O)[C@H](CCCCN)n3cc(CN)nn3)CC2)n1 | 2 | · | 15% | · | · | ·
Nc1nc2c(c(=O)[nH]1)C(c1ccccc1)C1=C(N2)c2ccccc2C1=O (centres undefined) | -10 | 9.3µM* | 2% | 0 | 11 | 10µM*
COc1ccc2oc(C)c(C(=O)c3ccc(C)cc3)c2c1 | 3 | 13% | -21% | 22* | 36* | 15%
Cc1cc(C)[n+]2[nH]c(N)c(N=Nc3ccccc3)c2n1 | 1 | 16% | 2% | 17* | 58* | -24%
N#Cc1ccc(C(=O)NC(=S)N2CCN(C=O)CC2)cc1 | 4 | · | 13% | · | · | ·
SMILES | HCMV inh | Pf growth 48h | HCV inh | CHX counter | Shiga toxin inh | Pf growth 96h
CCOC(=O)c1cccc(N/C=C/C(=O)c2ccc(OC)c(OC)c2)c1 | 100 | 186% | ? | 27* | 98* | i
CCOc1ccc(OCC)c(NC(=O)c2cnn(-c3ccc(F)cc3)c2-n2cccc2)c1 | -22 | · | · | · | · | ·
Fc1ccc([C@@H]2Nc3ccccc3[C@@H]3C=CC[C@@H]32)cc1 | 12 | · | · | · | · | ·
Cc1ccc(C)c(OCC(=O)N(C)CC(=O)Nc2ccc(Cl)c(C(F)(F)F)c2)c1 | -13 | 12µM* | -30% | · | · | ?
O=S(=O)(Nc1ccc2c(c1)OCO2)c1ccc(F)c(F)c1 | 15 | 3% | 11% | · | · | -19%
CC(=O)Nc1ccc2nc(SCCOc3ccccc3)sc2c1 | -78* | · | · | · | · | ·
Cc1ccn(CCC(=O)N2CCc3ccccc32)n1 | 29 | 16% | 0% | 25* | 26 | 2%
O=[N+]([O-])c1ccc(C2=Nc3cc(Cl)ccc3OC2)cc1 | 113 | ? | 5% | 12 | 62* | -12%
Cc1cc(C)n(-c2ccc(C(=O)N3CCN(S(=O)(=O)c4ccc(C(C)C)cc4)CC3)cc2)n1 | 9 | 12µM* | ? | · | · | ?
CCCS(=O)(=O)N1CC(=O)N(c2ccccc2C)C(C)(C(=O)NC2CCCCC2)C1 (centres undefined) | 0 | · | · | · | · | ·
CCN(CC)c1ccc(/C=N/N=C(c2ccccc2)c2ccccc2)c(O)c1 | 3 | ? | ? | -2 | 18 | ?
O=C(c1cc2nc(-c3ccccc3)cc(-c3ccccc3)n2n1)N1CCN(C(=O)c2ccco2)CC1 | -9 | ? | 14µM* | 9 | -8 | -24%[5.75 µM]
CCOC(=O)c1ccc(N/C=C\C(=O)c2cccc(OC)c2)cc1 | 43 | 138% | 13% | 48* | 95* | 108%
O=C(N1CCN(Cc2ccccc2)CC1)C(Cl)(Cl)Cl | -17 | 10µM* | 10% | 6 | 14 | 44%
Cc1ccc2c(=O)n3c(nc2c1)C(CC(C)C)NC(=O)c1cccnc1-3 (centres undefined) | -14 | · | · | · | · | ·
Cc1ccc(NC(=O)COc2ccc(C(=O)c3ccccc3)cc2)c(O)c1 | -19 | ? | ? | -2 | -5 | ?
Cc1ccc2nc(N3CCC(C(=O)NCc4ccc(F)cc4)CC3)[nH]c2c1 | 0 | · | · | · | · | ·
COc1ccc(C(=O)c2c(-c3ccc(OC)cc3)oc3ccccc23)cc1 | 14 | ? | -56% | · | · | ?
Cc1ccc(Nc2nc(NCC3CC3)nc3ccsc23)c(C)c1 | -82* | · | · | · | · | ·
CN(C(=O)C1CCCO1)c1nnc(-c2ccccn2)s1 (centres undefined) | 43 | 40% | 25% | 50* | 47* | -1%
COc1ccc(C(=O)NC(=S)NNC(=O)Cc2cccs2)cc1 | 51 | 35% | ? | 18* | 55* | 54%
COc1ccc(CNC(=O)Nc2nnc([C@@H]3C[C@H](O)[C@@H](CO)O3)s2)cc1 | -83* | · | · | · | · | ·
